# Measurements published in the antibiotic and cytotoxicity screens of Wong et al. (2023).
# Among all 39,000 compounds or so, about 3,300 (8.5%) were called active. For the sample, actives were picked, then their nearest neighbours and some compounds at random.
# Test system: HepG2
# Test: cytotoxicity call (relative viability < 0.9)
# Conditions: 10 µM
row,SMILES,cytotoxicity call
1,O=C(CO)c1ccccc1,inactive
2,C[C@@H]1CN([C@H](C)CO)C(=O)c2cc(NS(=O)(=O)c3ccc(Cl)cc3)ccc2O[C@@H](C)CCCCO[C@H]1CN(C)Cc1ccc2c(c1)OCO2,inactive
3,CO[C@@H]1CN(C)C(=O)c2ccc(NC(=O)Nc3ccccc3F)cc2OC[C@@H](C)N(C(=O)Nc2ccccc2F)C[C@H]1C,inactive
4,C[C@H](CO)N1C[C@H](C)[C@@H](CN(C)Cc2ccc(C(F)(F)F)cc2)OCCCC[C@H](C)Oc2ccc(NC(=O)Nc3cccc4ccccc34)cc2C1=O,active
5,COc1ccc(S(=O)(=O)Nc2ccc3c(c2)C(=O)N([C@H](C)CO)C[C@@H](C)[C@@H](CN(C)S(=O)(=O)c2cccs2)O3)cc1,inactive
6,C[C@@H]1CN([C@@H](C)CO)C(=O)c2cc(NC(=O)CCC(F)(F)F)ccc2O[C@@H](C)CCCCO[C@H]1CN(C)S(=O)(=O)c1ccc(Cl)cc1,inactive
7,C[C@@H]1CCCCO[C@@H](CN(C)Cc2ccccc2)[C@@H](C)CN([C@H](C)CO)C(=O)c2cc(NC(=O)c3ccccc3)ccc2O1,inactive
8,C[C@H]1CN([C@@H](C)CO)C(=O)c2cccc(NC(=O)Nc3ccc4c(c3)OCO4)c2O[C@@H]1CN(C)Cc1ccc(C(F)(F)F)cc1,inactive
9,C[C@H](CO)N1C[C@H](C)[C@@H](CN(C)Cc2ccc3c(c2)OCO3)OCCCC[C@H](C)Oc2ccc(NC(=O)Nc3ccc(C(F)(F)F)cc3)cc2C1=O,active
10,C[C@@H]1CN([C@H](C)CO)C(=O)c2cc(NC(=O)c3ccccc3)ccc2O[C@@H](C)CCCCO[C@H]1CN(C)Cc1ccc2c(c1)OCO2,active
11,C[C@H]1CN([C@@H](C)CO)C(=O)c2cc(NC(=O)Nc3ccc4c(c3)OCO4)ccc2O[C@@H]1CN(C)C(=O)Nc1ccc(C(F)(F)F)cc1,inactive
12,O=C(C[C@@H]1CC[C@@H]2[C@H](COC[C@@H](O)CN2C(=O)Nc2ccc(Cl)c(Cl)c2)O1)NCc1ccc(Cl)c(Cl)c1,inactive
13,O=C(O)c1ccc[nH]1,inactive
14,CNC(=O)[C@H]1C[C@H]2CCN(S(=O)(=O)N(C)C)C[C@H]2O1,inactive
15,CO[C@@H]1CN(C)C(=O)c2cc(NS(=O)(=O)c3ccccc3)ccc2OC[C@H](C)N(C(=O)NC(C)C)C[C@H]1C,inactive
16,NC[C@H](c1ccco1)N1CCc2ccccc2C1,inactive
17,COc1ccc(S(=O)(=O)Nc2ccc3c(c2)[C@@H]2C[C@H](CC(=O)NCC4CC4)O[C@@H](CO)[C@@H]2O3)cc1,inactive
18,CCN(CC)c1ccc(N2CC=C[C@@]34O[C@@H]5/C=C\CCCOC(=O)[C@@H]5[C@H]3C(=O)N([C@@H](C)CO)[C@@H]4C2=O)cc1,inactive
19,COc1ccc(CN(C)C[C@H]2OCCCC[C@@H](C)Oc3ccc(NC(=O)Nc4ccc(OC)cc4)cc3C(=O)N([C@H](C)CO)C[C@H]2C)cc1,active
20,C[C@@H]1CN([C@H](C)CO)C(=O)c2cc(NS(=O)(=O)c3ccc(F)cc3)ccc2O[C@@H]1CN(C)Cc1ccc(Oc2ccccc2)cc1,active

row,SMILES,cytotoxicity call
1,C[C@@H]1CN([C@H](C)CO)C(=O)c2cc(NS(=O)(=O)c3ccccc3)ccc2O[C@@H](C)CCCCO[C@@H]1CN(C)Cc1ccc(C(F)(F)F)cc1,inactive
2,C[C@H]1CCCCO[C@H](CN(C)C(=O)Nc2ccc(C(F)(F)F)cc2)[C@@H](C)CN([C@@H](C)CO)C(=O)c2cc(NS(=O)(=O)c3ccc(Cl)cc3)ccc2O1,inactive
3,Cc1cc(C(=O)Nc2cccc3c2O[C@@H](CN(C)Cc2ccccc2)[C@@H](C)CN([C@H](C)CO)C3=O)n(C)n1,inactive
4,C[C@@H]1CCCCO[C@@H](CN(C)C(=O)c2ccncc2)[C@H](C)CN([C@H](C)CO)C(=O)c2cc(NS(=O)(=O)c3ccc(Cl)cc3)ccc2O1,inactive
5,CC(=O)c1cccc(C(F)(F)F)c1,inactive
6,C=C(C)[C@]1(O)OC(=O)C=C1OC,inactive
7,C[C@@H]1CCCCO[C@H](CN(C)S(=O)(=O)c2ccc(Cl)cc2)[C@H](C)CN([C@@H](C)CO)C(=O)c2cc(NS(=O)(=O)c3cccs3)ccc2O1,inactive
8,CC(C)c1ccccc1Cc1cc(C(=O)Nc2ccc(S(=O)(=O)c3ccccc3C(C)(C)C)cc2)c(O)c(O)c1O,active
9,C[C@@H]1CN([C@H](C)CO)C(=O)c2cc(NS(=O)(=O)c3ccc(F)cc3)ccc2O[C@@H](C)CCCCO[C@@H]1CN(C)Cc1ccc2c(c1)OCO2,inactive
10,C[C@H]1CN([C@@H](C)CO)S(=O)(=O)c2ccc(C#Cc3ccccc3)cc2O[C@@H]1CN(C)C(=O)Cc1ccccn1,inactive
11,C[C@@H]1CCCCO[C@@H](CN(C)CC2CCCCC2)[C@@H](C)CN([C@H](C)CO)C(=O)c2cc(NS(=O)(=O)c3ccc(F)cc3)ccc2O1,active
12,CC(C)c1c(O)ccc2c1CCC1C(C)(C=O)CCCC21C (centres undefined),inactive
13,C[C@@H]1CCCCO[C@@H](CN(C)S(=O)(=O)c2cccs2)[C@H](C)CN([C@@H](C)CO)C(=O)c2cc(NC(=O)Nc3cccc4ccccc34)ccc2O1,inactive
14,C[C@H]1CN([C@@H](C)CO)C(=O)c2cc(NC(=O)CCC(F)(F)F)ccc2O[C@H]1CN(C)Cc1ccc(C(F)(F)F)cc1,inactive
15,C/C=C/C(=O)N1CCC=CC1=O,inactive
16,C[C@H]1CN([C@@H](C)CO)S(=O)(=O)c2ccc(C#Cc3ccncc3)cc2O[C@@H]1CN(C)C(=O)Nc1ccc2c(c1)OCO2,active
17,C[C@@H]1CCCCO[C@@H](CN(C)S(=O)(=O)c2cccs2)[C@H](C)CN([C@@H](C)CO)C(=O)c2cc(NS(=O)(=O)c3ccc(Cl)cc3)ccc2O1,inactive
18,CC(=O)NCCCC[C@@H]1NC(=O)[C@H]2C[C@@H](C(=O)NCCCCCCN(C)C)[C@@H](c3ccc(O)cc3)N2C1=O,inactive
19,C[C@H](CO)N1C[C@H](C)[C@@H](CN(C)Cc2ccc3c(c2)OCO3)OCCCC[C@H](C)Oc2ccc(NC(=O)Nc3ccc4c(c3)OCO4)cc2C1=O,inactive
20,COc1ccc(NC(=O)N(C)C[C@@H]2OCCCC[C@H](C)Oc3ccc(NS(=O)(=O)c4c(C)noc4C)cc3C(=O)N([C@@H](C)CO)C[C@@H]2C)cc1,inactive

row,SMILES,cytotoxicity call
1,C[C@H]1CN([C@@H](C)CO)C(=O)c2cccc(NC(=O)c3ccc(-c4nccs4)cc3)c2O[C@@H]1CN(C)Cc1ccc(C(=O)Nc2ccccc2N)cc1,inactive
2,COc1ccccc1C#Cc1ccc2c(c1)O[C@@H](CN(C)Cc1cccnc1)[C@@H](C)CN([C@@H](C)CO)S2(=O)=O,active
3,C[C@H]1CN([C@@H](C)CO)C(=O)c2cccc(NC(=O)CCCCCC(=O)Nc3ccccc3N)c2O[C@@H]1CN(C)C(=O)Nc1ccc(C(F)(F)F)cc1,inactive
4,COc1ccc(NC(=O)N(C)C[C@@H]2Oc3ncc(C#CCN(C)C)cc3C(=O)N([C@@H](C)CO)C[C@@H]2C)cc1,inactive
5,COc1ccc(C(C)(C)N)cc1OC,inactive
6,Cc1noc(C)c1NC(=O)N(C)C[C@H]1OCCCC[C@@H](C)Oc2ccc(NC(=O)Nc3ccc(C(F)(F)F)cc3)cc2C(=O)N([C@@H](C)CO)C[C@H]1C,inactive
7,CN(C)C(=O)C[C@H]1CC[C@H]2[C@@H](COC[C@H](O)CN2S(=O)(=O)c2ccccc2)O1,inactive
8,C[C@@H]1CCCCO[C@@H](CN(C)C(=O)c2ccccc2)[C@H](C)CN([C@H](C)CO)C(=O)c2cc(NS(=O)(=O)c3ccccc3)ccc2O1,inactive
9,C[C@H]1CN([C@@H](C)CO)C(=O)Cc2cc(NC(=O)Nc3ccc(C(F)(F)F)cc3)ccc2O[C@H]1CN(C)CC1CCCCC1,active
10,CC1OC(OC2C(O)CC(OC3C(O)CC(OC4CCC5(C)C(CCC6C5CC(O)C5(C)C(C7=CC(=O)OC7)CCC65O)C4)OC3C)OC2C)CC(O)C1O (centres undefined),active
11,C[C@H]1CCCCO[C@H](CN(C)Cc2ccc(Cl)c(Cl)c2)[C@@H](C)CN([C@@H](C)CO)C(=O)c2cc(NC(=O)Nc3ccc(C(F)(F)F)cc3)ccc2O1,inactive
12,c1ccc(Nc2nc(-c3ccccc3)nc3ccccc23)cc1,inactive
13,COc1ccc(S(=O)(=O)Nc2ccc3c(c2)C(=O)N([C@H](C)CO)C[C@H](C)[C@@H](CN(C)Cc2ccc(C(F)(F)F)cc2)OCCCC[C@H](C)O3)cc1,inactive
14,COc1ccc(NC(=O)N(C)C[C@@H]2Oc3c(NC(=O)c4cc(C)nn4C)cccc3C(=O)N([C@@H](C)CO)C[C@@H]2C)cc1,inactive
15,C[C@H](CO)N1C[C@H](C)[C@@H](CN(C)S(=O)(=O)c2cccs2)OCCCC[C@H](C)Oc2ccc(NS(=O)(=O)c3ccc(Cl)cc3)cc2C1=O,active
16,O=C(O)/C=C\C(=O)NCc1ccccc1,inactive
17,C[C@@H]1CN([C@H](C)CO)C(=O)c2cccc(NS(=O)(=O)c3cccs3)c2O[C@@H]1CN(C)S(=O)(=O)c1cn(C)cn1,inactive
18,C[C@@H]1CN([C@@H](C)CO)C(=O)c2cccc(NS(=O)(=O)c3cn(C)cn3)c2O[C@H]1CN(C)C(=O)NC1CCCCC1,inactive
